Data on 1 sequence can be found in article PMC7862700, “An all-to-all approach to the identification of sequence-specific readers for epigenetic DNA modifications on cytosine”.

Assay in all cases: DAPPL (digital affinity profiling via proximity ligation, sequencing); 10 mM Tris-HCl pH 7.5, 50 mM NaCl, 1 mM DTT, 4% glycerol, room temperature, 30 min; GST-TFs on glutathione beads, 16-mer random dsDNA library, 0.1% formaldehyde crosslink after washing; high values mean tight binding
One experiment concerns the target T1, FLI1 (Homo sapiens, UniProt Q01543 1-452).
T1 sequence: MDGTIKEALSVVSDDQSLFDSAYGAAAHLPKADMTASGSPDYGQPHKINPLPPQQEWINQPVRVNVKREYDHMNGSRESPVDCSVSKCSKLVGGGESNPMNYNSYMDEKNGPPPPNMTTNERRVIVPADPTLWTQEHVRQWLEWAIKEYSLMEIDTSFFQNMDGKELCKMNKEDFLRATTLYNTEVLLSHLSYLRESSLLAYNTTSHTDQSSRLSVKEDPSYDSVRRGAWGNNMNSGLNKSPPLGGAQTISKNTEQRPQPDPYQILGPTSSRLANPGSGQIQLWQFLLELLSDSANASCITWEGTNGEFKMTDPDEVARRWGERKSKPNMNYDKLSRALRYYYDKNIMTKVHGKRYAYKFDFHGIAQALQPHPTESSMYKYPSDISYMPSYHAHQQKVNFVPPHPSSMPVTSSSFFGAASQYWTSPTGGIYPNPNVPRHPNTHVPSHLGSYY
Conditions: protein: recombinant; tags: N-terminal GST; dsDNA, one strand shown. An outline of the steps:
(§1)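 Sequencing on an Illumina NextSeq500 followed washing, crosslinking with 0.1% formaldehyde, proximity ligation (BsaI/T4 ligase, 1 h, 37 °C) and PCR amplification of pools that had been incubated for 30 min at room temperature with 200 nmole of a random double-stranded 16-mer DNA library in Tris/NaCl/DTT/glycerol buffer. Each pool held DNA-barcoded human transcription factors, expressed in yeast as GST fusions and captured on glutathione beads, plus a tag-only sample. Binding signal is a hexamer's read frequency for a factor divided by its frequency in the tag-only sample.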

The target of another experiment is T2, ELK1 (Homo sapiens, UniProt P19419 1-428).
T2 sequence: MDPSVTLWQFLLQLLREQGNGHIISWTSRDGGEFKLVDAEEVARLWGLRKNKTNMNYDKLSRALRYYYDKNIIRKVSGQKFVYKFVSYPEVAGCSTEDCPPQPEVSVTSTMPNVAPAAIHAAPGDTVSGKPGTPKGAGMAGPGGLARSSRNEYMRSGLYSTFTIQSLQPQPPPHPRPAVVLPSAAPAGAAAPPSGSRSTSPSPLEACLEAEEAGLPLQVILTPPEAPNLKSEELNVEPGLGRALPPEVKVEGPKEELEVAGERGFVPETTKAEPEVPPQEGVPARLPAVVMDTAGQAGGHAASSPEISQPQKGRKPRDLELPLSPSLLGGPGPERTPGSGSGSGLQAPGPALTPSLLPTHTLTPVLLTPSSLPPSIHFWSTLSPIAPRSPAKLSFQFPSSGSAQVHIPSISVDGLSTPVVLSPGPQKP
Particulars: protein: recombinant; tags: N-terminal GST; dsDNA, one strand shown. An outline of the steps:
as §1

In a further experiment the target is T3, GABPA (Homo sapiens, UniProt Q06546 1-454).
T3 sequence: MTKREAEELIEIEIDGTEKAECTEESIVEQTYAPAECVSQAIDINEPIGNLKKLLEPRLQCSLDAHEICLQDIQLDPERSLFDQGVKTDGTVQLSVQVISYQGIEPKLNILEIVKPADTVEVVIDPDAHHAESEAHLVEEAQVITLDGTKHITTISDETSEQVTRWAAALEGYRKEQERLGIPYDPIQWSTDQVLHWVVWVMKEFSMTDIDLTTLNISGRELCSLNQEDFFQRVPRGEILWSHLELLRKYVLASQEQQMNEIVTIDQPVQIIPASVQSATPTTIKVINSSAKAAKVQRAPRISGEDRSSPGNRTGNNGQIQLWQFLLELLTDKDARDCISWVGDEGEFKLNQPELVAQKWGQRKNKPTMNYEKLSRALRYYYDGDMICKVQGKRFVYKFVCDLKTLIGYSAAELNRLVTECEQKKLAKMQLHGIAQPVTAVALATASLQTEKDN
Conditions: protein: recombinant; tags: N-terminal GST; dsDNA, one strand shown. An outline of the steps:
as §1

Another experiment concerns the target T4, ERG (Homo sapiens, UniProt P11308 1-479).
T4 sequence: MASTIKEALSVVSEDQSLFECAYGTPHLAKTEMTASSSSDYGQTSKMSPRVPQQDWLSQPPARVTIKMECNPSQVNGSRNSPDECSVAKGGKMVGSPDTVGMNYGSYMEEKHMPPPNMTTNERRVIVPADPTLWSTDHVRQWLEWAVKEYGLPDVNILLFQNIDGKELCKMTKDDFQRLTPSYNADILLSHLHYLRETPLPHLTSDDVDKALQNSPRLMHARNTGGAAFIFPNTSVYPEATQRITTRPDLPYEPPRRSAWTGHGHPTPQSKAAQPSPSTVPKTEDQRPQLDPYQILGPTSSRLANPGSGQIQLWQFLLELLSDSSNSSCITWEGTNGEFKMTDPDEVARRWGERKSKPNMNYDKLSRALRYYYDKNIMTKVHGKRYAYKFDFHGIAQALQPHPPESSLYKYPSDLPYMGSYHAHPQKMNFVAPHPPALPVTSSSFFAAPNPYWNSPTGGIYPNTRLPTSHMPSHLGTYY
Particulars: protein: recombinant; tags: N-terminal GST; dsDNA, one strand shown. Summed up:
as §1

The target of the next experiment is ELF1 (Homo sapiens, UniProt P32519 1-619). Conditions: protein: recombinant; tags: N-terminal GST; dsDNA, one strand shown. Summed up: as §1
In the next experiment the target is T5, EHF (Homo sapiens, UniProt Q9NZC4 1-300).
T5 sequence: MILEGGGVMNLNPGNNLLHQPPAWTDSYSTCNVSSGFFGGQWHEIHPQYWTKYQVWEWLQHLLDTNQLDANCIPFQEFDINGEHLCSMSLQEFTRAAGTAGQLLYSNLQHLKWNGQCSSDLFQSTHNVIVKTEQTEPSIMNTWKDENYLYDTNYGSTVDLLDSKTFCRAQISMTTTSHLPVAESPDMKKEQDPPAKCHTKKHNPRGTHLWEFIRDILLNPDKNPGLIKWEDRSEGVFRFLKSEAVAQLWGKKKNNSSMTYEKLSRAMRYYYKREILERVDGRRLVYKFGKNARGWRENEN
Conditions: protein: recombinant; tags: N-terminal GST; dsDNA, one strand shown. An outline of the steps: as §1

Another experiment has as its target SPI1 (Homo sapiens, UniProt P17947 1-270). Conditions: protein: recombinant; tags: N-terminal GST; dsDNA, one strand shown. Summed up:
as §1

A further experiment addresses SPIB (Homo sapiens, UniProt Q01892 1-262). Particulars: protein: recombinant; tags: N-terminal GST; dsDNA, one strand shown. An outline of the steps: as §1
Another experiment concerns the target T6, ELK3 (Homo sapiens, UniProt P41970 1-407).
T6 sequence: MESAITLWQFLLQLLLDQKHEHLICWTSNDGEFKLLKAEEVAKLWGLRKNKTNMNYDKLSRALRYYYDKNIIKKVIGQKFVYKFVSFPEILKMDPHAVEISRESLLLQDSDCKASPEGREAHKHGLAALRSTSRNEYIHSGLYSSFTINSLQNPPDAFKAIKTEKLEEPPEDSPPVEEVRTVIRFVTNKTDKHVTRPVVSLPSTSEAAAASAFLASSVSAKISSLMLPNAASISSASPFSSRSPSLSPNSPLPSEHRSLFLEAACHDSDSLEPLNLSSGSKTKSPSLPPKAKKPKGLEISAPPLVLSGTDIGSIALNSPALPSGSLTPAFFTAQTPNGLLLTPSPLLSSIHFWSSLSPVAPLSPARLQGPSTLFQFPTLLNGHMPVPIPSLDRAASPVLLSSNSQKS
Conditions: protein: recombinant; tags: N-terminal GST; dsDNA, one strand shown. An outline of the steps:
as §1

Another experiment concerns the target T7, FEV (Homo sapiens, UniProt Q99581 1-238).
T7 sequence: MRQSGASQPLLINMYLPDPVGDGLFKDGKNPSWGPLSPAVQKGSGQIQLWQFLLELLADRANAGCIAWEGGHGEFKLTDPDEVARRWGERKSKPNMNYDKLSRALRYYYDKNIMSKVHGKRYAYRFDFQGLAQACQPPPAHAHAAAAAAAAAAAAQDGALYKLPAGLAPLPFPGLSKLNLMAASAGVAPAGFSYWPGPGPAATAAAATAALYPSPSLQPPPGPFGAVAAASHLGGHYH
Conditions: protein: recombinant; tags: N-terminal GST; dsDNA, one strand shown. Summed up: as §1

The target of the next experiment is ETV5 (Homo sapiens, UniProt P41161 1-510). Particulars: protein: recombinant; tags: N-terminal GST; dsDNA, one strand shown. Summed up:
as §1

The target of the next experiment is HSF1 (Homo sapiens, UniProt Q00613 1-529). Particulars: protein: recombinant; tags: N-terminal GST; chain copies: 3; dsDNA, one strand shown. An outline of the steps: as §1
The target of a further experiment is T8, SPIC (Homo sapiens, UniProt Q8N5J4 1-248).
T8 sequence: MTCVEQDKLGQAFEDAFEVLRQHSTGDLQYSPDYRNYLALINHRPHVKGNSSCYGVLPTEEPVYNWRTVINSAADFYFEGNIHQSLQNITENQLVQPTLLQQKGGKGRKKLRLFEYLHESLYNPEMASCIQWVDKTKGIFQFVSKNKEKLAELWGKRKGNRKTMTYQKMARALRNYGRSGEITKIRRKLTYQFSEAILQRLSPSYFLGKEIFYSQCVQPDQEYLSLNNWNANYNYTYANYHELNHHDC
Particulars: protein: recombinant; tags: N-terminal GST; dsDNA, one strand shown. Summed up: as §1

In another experiment the target is ELF4 (Homo sapiens, UniProt Q99607 1-663). Particulars: protein: recombinant; tags: N-terminal GST; dsDNA, one strand shown. An outline of the steps:
as §1

The next experiment has as its target T9, ELK4 (Homo sapiens, UniProt P28324-2 1-405).
T9 sequence: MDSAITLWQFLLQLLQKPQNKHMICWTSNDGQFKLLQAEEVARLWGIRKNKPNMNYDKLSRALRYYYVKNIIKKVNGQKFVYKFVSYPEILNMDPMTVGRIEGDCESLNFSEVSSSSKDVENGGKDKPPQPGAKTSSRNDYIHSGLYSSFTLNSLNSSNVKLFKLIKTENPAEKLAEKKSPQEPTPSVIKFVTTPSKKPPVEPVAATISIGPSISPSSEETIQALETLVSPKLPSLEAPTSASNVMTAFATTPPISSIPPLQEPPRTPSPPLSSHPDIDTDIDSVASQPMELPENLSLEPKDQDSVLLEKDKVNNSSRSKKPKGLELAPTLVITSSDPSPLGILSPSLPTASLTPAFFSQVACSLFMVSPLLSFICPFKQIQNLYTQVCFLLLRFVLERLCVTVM
Conditions: protein: recombinant; tags: N-terminal GST; dsDNA, one strand shown. An outline of the steps:
as §1

The next experiment has as its target T10, ETV2 (Homo sapiens, UniProt O00321 1-342).
T10 sequence: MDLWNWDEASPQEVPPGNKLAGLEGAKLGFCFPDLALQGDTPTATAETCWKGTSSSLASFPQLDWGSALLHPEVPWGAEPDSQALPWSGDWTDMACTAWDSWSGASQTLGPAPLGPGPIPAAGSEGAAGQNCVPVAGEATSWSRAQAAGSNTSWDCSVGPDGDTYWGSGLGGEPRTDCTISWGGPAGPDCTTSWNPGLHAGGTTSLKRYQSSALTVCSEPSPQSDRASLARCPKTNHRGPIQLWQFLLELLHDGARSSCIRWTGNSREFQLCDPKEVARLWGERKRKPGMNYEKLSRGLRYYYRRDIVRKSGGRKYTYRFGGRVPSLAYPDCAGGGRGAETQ
Particulars: protein: recombinant; tags: N-terminal GST; dsDNA, one strand shown. Summed up:
as §1

The target of a further experiment is T11, ELF3 (Homo sapiens, UniProt P78545 1-371).
T11 sequence: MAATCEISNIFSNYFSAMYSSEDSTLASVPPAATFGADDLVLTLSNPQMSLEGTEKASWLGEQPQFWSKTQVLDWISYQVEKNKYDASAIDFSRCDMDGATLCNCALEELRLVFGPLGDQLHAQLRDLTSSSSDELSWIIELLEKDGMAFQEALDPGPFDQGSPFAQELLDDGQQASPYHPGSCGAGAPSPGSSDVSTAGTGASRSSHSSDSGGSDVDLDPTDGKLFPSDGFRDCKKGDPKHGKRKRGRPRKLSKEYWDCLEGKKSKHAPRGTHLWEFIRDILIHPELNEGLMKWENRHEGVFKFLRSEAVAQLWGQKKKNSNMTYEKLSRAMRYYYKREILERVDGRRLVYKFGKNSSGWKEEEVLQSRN
Conditions: protein: recombinant; tags: N-terminal GST; dsDNA, one strand shown. Summed up:
as §1

For another experiment, the target named is ETV1 (Homo sapiens, UniProt P50549 1-477). Particulars: protein: recombinant; tags: N-terminal GST; dsDNA, one strand shown. An outline of the steps:
as §1

SPIB, sequence (Q01892 whole entry): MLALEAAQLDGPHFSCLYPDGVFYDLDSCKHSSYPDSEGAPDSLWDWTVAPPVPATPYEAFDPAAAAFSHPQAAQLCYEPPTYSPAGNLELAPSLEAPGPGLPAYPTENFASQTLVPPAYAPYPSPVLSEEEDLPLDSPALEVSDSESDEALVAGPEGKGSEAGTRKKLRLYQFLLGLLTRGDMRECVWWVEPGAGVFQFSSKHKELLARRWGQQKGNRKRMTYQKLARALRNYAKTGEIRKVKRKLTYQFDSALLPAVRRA
ELF4, sequence (Q99607 whole entry): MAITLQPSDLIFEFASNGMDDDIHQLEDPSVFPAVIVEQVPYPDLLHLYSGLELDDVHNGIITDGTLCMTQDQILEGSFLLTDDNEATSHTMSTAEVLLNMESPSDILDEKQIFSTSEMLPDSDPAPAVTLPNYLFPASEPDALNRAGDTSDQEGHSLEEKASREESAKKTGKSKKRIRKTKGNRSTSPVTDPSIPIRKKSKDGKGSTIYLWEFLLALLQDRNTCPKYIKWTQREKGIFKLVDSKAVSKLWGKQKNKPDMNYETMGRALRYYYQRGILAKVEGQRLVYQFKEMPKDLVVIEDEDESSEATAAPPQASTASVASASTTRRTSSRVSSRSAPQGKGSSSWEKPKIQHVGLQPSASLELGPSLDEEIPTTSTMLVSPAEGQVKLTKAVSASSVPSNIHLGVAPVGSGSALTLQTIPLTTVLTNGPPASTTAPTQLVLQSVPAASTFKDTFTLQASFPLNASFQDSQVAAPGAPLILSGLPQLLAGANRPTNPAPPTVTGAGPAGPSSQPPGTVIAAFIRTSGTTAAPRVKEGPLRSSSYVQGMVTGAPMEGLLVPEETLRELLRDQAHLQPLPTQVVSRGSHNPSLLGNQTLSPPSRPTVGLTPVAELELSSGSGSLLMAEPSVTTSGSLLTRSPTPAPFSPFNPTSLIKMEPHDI
HSF1, sequence (Q00613 whole entry): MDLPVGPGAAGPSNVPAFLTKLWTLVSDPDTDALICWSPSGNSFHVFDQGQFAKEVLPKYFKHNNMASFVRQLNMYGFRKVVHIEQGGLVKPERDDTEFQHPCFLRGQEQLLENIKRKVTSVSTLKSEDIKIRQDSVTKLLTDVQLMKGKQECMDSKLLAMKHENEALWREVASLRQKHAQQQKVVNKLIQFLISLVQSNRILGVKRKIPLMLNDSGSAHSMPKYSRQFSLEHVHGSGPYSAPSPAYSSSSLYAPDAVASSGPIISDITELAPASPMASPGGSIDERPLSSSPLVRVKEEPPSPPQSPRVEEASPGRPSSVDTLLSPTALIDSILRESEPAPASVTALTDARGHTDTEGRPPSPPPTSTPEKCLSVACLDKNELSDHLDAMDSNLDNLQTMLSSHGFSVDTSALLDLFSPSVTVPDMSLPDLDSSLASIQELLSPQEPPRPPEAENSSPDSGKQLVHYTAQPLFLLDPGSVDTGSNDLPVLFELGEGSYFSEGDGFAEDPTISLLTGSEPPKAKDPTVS
ETV1, sequence (P50549 whole entry): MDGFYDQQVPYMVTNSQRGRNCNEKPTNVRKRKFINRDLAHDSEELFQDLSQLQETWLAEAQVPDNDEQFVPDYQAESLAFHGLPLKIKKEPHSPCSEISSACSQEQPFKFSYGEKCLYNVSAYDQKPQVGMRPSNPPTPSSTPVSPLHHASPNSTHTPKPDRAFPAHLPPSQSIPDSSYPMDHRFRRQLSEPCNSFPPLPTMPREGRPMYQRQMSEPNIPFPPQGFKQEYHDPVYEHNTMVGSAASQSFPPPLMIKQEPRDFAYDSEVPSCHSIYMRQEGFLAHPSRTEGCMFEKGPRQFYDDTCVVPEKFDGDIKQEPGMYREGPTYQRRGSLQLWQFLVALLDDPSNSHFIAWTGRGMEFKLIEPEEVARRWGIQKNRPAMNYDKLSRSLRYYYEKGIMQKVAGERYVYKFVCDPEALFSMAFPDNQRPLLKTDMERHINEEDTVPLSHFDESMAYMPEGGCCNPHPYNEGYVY
ETV5, sequence (P41161 whole entry): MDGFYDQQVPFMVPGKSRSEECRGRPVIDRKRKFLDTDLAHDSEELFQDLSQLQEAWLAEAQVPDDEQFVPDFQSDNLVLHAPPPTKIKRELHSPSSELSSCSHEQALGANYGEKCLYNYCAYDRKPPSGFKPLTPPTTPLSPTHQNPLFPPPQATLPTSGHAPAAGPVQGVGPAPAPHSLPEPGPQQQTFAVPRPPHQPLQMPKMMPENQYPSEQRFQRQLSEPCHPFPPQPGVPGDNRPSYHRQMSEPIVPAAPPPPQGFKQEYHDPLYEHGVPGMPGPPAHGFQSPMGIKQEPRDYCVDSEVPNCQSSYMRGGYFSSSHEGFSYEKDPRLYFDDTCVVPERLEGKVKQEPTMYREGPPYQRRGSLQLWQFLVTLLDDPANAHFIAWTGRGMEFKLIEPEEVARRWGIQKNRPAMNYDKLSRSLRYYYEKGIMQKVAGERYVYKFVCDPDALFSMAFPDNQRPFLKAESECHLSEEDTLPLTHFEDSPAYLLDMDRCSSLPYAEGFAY
ELF1, sequence (P32519 whole entry): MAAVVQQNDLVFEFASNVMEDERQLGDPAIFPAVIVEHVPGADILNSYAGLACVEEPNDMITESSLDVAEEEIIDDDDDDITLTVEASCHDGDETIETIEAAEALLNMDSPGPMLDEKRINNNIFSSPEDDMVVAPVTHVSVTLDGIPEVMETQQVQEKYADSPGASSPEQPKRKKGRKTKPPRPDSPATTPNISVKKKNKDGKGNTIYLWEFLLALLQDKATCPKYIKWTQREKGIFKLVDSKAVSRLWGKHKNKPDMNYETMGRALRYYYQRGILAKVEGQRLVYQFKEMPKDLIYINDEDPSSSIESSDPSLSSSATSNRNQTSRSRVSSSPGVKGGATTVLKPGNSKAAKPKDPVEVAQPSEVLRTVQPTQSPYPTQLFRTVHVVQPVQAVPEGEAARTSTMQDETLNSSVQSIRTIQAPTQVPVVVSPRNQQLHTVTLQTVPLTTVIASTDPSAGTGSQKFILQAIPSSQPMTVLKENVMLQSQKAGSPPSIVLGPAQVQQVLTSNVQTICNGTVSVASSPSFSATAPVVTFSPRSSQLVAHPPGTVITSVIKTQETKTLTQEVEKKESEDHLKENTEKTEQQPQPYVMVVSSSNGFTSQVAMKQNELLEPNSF

On to GGTTTC, for which the binding signal in the experiment with FLI1 is 1.53 fold enrichment (6-mer frequency, TF over GST control); with ELK1 it was 1.39 fold enrichment (6-mer frequency, TF over GST control); with GABPA, 1.54 fold enrichment (6-mer frequency, TF over GST control); with ERG, 1.6 fold enrichment (6-mer frequency, TF over GST control); with ELF1, 1.54 fold enrichment (6-mer frequency, TF over GST control); in the experiment with EHF, 1.51 fold enrichment (6-mer frequency, TF over GST control). Besides, the binding signal in the experiment with SPI1 was 1.6 fold enrichment (6-mer frequency, TF over GST control); in the experiment with SPIB, 1.52 fold enrichment (6-mer frequency, TF over GST control); in the experiment with ELK3, 1.62 fold enrichment (6-mer frequency, TF over GST control); with FEV, 1.55 fold enrichment (6-mer frequency, TF over GST control); with ETV5, 1.61 fold enrichment (6-mer frequency, TF over GST control); with HSF1, 1.16 fold enrichment (6-mer frequency, TF over GST control). In addition, the binding signal was 1.5 fold enrichment (6-mer frequency, TF over GST control) in the experiment with SPIC; 1.49 fold enrichment (6-mer frequency, TF over GST control) with ELF4; 1.36 fold enrichment (6-mer frequency, TF over GST control) with ELK4; 1.43 fold enrichment (6-mer frequency, TF over GST control) with ETV2; 1.31 fold enrichment (6-mer frequency, TF over GST control) with ELF3; 1.64 fold enrichment (6-mer frequency, TF over GST control) with ETV1.
